This note sets out measurements from PubChem BioAssay AID651610 (Broad Institute, 2012).

Values joined by “and” are separate entries in the source; they are usually repeats but may differ in a detail not shown here. Equal entries are not always repeated. The campaign covered roughly 360,000 compounds. About 3,900 (1.1%) were called active. The sample as a whole holds a higher share of actives than the screen did. Values without a mark were called inactive.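 The calls were made as follows: active = mean replicate inhibition score of at least 50 and every replicate individually at or above 50; inconclusive = only one of the two criteria met; inactive = mean below 50 and not all replicates reaching 50.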

This assay in a line: blockers of JRFL envelope-mediated fusion – HeLa-JRFL effector, CEM21 target cells, luciferase, primary screen (AID 651610).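 Also: 0% = plate neutral controls and 100% = maraviroc near 300 nM.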 The settings on record: HeLa-JRFL Env/CEM21 cell fusion, active compounds read high; at 12.3 µM unless noted.
`CCCCCCCCCCCCn1ccc(=N)cc1`: the inhibition is 69% (active).
As for `CC(=O)C1(O)CCC2C3CCC4=C(Cl)C(=O)CCC4(C)C3CCC21C` (stereo not given), the inhibition is 16.9%.
The result for `COC(=O)C[C@@H]1CC[C@@H]2NC[C@@H](O)COC[C@H]2O1` reads -11.9% [at 16.7 µM]; that for `Cc1cc(N2CCNC[C@@H]2C)ccc1N1CC[C@H](O)C1`, 0.23%.
With `CCC(C)(O)C(=O)OC1C(=O)OC2CC3C(C)=CC(=O)C(O)C3(C)C3C4(O)OCC23C1C(C)C4O` (stereo not given), the inhibition was 75.7% (active).
As for `CS(=O)(=O)N1CCC2CCNC2C1` (stereo not given), the inhibition is -7.16%.
In the case of `O=C(O)[C@@H]1[C@@H](CO)[C@@H]2Cn3c(ccc(-c4ccccc4F)c3=O)[C@H]1N2C(=O)c1cccnc1` it was 1.12% [at 16.7 µM]; in that of `C[C@@H]1CN([C@H](C)CO)C(=O)CCCn2cc(nn2)CO[C@@H]1CN(C)C(=O)Oc1cccc2ccccc12`, 0.664% [at 16.7 µM].
`C[C@H](CO)N1C[C@H](C)[C@H](CN(C)C(=O)Oc2ccc3ccccc3c2)OCc2cnnn2CCCC1=O`: the inhibition was -15.9% [at 16.7 µM].
Consider `O=C(c1ccccc1)C(O)(CN1CCCCC1)c1ccccc1` (stereo not given), for which the inhibition is 8.44%.
Consider `CC(C)(C)c1ccc(CN2C(=O)CN=C(c3ccccc3)c3ccccc32)cc1`, for which the inhibition was 86.8% (active).
Turning to `O=C1CC(=O)N(Cc2ccccc2)C(=O)N1CCCCCCN1C(=O)CC(=O)N(Cc2ccccc2)C1=O`, the inhibition is -2.61%.
As for `CCOC(=O)[C@@H]1[C@@H]2NC(=O)N[C@@]1(C)Oc1ccccc12`, the inhibition was -2.84% [at 16.7 µM] and -0.731% [at 16.7 µM].
Regarding `O=C(O)[C@H]1[C@H](CO)[C@H]2Cn3c(ccc(-c4ccccc4F)c3=O)[C@@H]1N2C(=O)c1cccnc1`, the inhibition was -4.52% [at 16.7 µM].
Turning to `O=S(=O)(c1ccccc1)N1CCC2CCNC2C1` (stereo not given), the inhibition was -11.9%.
